In PubChem BioAssay (NCATS):
Values joined by “and” are separate entries in the source; they are usually repeats but may differ in a detail not shown here. Identical values can stand only once. Inconclusive results are not listed. Where a call stands in place of a potency, no number is given. The source holds several records for some structures; these can differ, active in one and inactive in another. Active and inactive are the calls of the source. The call rests on the fitted dose curve; in most records, active means well fitted inhibition curve with a large enough effect; inconclusive means small, poorly fitted or top-dose-only effect; inactive means flat fitted curve, though single readings scatter.

Molecular target: Glutathione peroxidase 1 (Homo sapiens) (UniProt P07203)
Sequence (P07203 whole entry, looked up): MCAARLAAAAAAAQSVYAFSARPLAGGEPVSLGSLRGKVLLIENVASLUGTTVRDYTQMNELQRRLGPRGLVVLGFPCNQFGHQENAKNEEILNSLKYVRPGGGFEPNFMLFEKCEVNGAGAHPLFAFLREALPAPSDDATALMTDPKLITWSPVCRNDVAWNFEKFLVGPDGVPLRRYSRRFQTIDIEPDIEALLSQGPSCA
Experiment: Primary qHTS Assay for Inhibitors of Recombinant Selenoprotein Glutathione Peroxidase 1 (GPX1) (AID 1845191); further: nearly all actives have a fitted effect of over 65% in size
Conditions: recombinant GPX1, GR-coupled NADPH fluorescence, 15 min; series mostly up to 48.8 µM
From the text: Assay Provider: Elias S.J. Arner MD PhD.
Department of Medical Biochemistry and Biophysics
Karolinska Institutet, Solna, Stockholm, Sweden
Selenoprotein glutathione peroxidases (GPX), like the ubiquitously expressed GPX1 and the ferroptosis modulator GPX4, enact their antioxidant activities by reducing hydroperoxides using glutathione. […] GPX1 and GPX4 inhibitors have thus shown promise as anti-cancer agents. Existing inhibitors are often promiscuous, or modulate GPX activity only indirectly, so novel direct inhibitors identified through screening against GPX1 and GPX4 could be valuable. Here, we developed optimized glutathione reductase (GR)-coupled GPX assays for the biochemical high-throughput screen (HTS) of almost 12,000 compounds with known mechanisms of action. Initial hits were triaged using a GR counter-screen, assessed for isoform specificity using a separate GPX2 assay, and were assessed for general selenocysteine-targeting activity using a thioredoxin reductase (TXNRD1) assay. With this suite of assays, we identified novel GPX1/GPX2- and GPX4-specific inhibitors and can here present a validated pipeline for future discovery research for selenoprotein-targeting agents.
SEQUENCE No. (e.g., 1, 2, 3, etc.); […] (e.g., Cells, Incubation, Reagent, etc.); VALUE; DESCRIPTION.
1; Reagent 1; 3 uL; GPx1 enzyme or no enzyme control in 1536-well, black, solid Greiner assay plate.
2; Compound; 25 nL; Kalypsis pin tool (Wako USA) equipped with a 1536-well pin head.
3; Incubation; 30 min; room temperature.
4; Reagent 2; 1 uL; 10 nM GPX1, 1 mM GSH, 0.5 mM CHP, 0.5 mM NADPH, 100 nM GR, 0.01% BSA substrate
5; Detection; Fluorescence; ViewLux microplate reader, excitation 340 nm and emission 450 nm.
6; Incubation; 15 min; room temperature.
7; Detection; Fluorescence; ViewLux microplate reader, excitation 340 nm and emission 450 nm.
NOTES (numbers refer to Sequence numbers above)
1. 3 uL of 16.66 nM GPX1 and 0.016% BSA in assay buffer (50 mM Tris-HCl, 2 mM EDTA (pH 7.5), 150 mM NaCl) was added to columns 3-48 of 1536-well assay plates using a BioRAPTR Flying Reagent Dispenser (Let's Go Robotics (LGR), Carlsbad, CA). A no-enzyme control (0.01% BSA in TES assay buffer) was added to columns 1-2.
2. 25 nL of test compounds and DMSO controls were added to each well with a pin tool (Kalypsys).
3. The assay plates were incubated for 30 minutes at room temperature.
4. 1 uL of master mix (500 nM glutathione reductase (GR), 5 mM reduced glutathione (GSH), 2.5 mM NADPH in assay buffer) was added. 1 uL of cumene hydroperoxide (CHP) ([2.5 mM] in 50% EtOH) was then added within 5 minutes to initiate the reaction. Final concentrations were: 10 nM GPX1, 1 mM GSH, 0.5 mM CHP, 0.5 mM NADPH, 100 nM GR, 0.01% BSA.
5. Initial fluorescence readout (t=0) at 340/450 nm was measured using a ViewLux multimodal detector (PerkinElmer, Waltham, MA).
7. Endpoint fluorescence readout (t=15) at 340/450 nm was measured 15 min after room temperature incubation.
Potency means the concentration at half of the fitted maximal effect.

| Compound | Potency | outcome |
| --- | --- | --- |
| Cc1cccc(N(C)C(=S)Oc2ccc3ccccc3c2)c1 | inactive | – |
| C[C@@H]1CN(c2c(F)c(N)c3c(=O)c(C(=O)O)cn(C4CC4)c3c2F)C[C@H](C)N1 | inactive | – |
| O=C(O)c1cn(C2CC2)c2cc(N3CCNCC3)c(F)cc2c1=O | – | inactive [at 9.52 µM] |
| Clc1ccccc1CN1CCc2sccc2C1 | inactive | – |
| CCCCCCNC(=O)n1cc(F)c(=O)[nH]c1=O | inactive | – |
| COc1ncnc(NS(=O)(=O)c2ccc(N)cc2)c1OC | inactive | – |
| OCc1ccc(-c2nn(Cc3ccccc3)c3ccccc23)o1 | inactive | – |
| CC[C@H](C)C(=O)O[C@H]1C[C@@H](C)C=C2C=C[C@H](C)[C@H](CC[C@@H]3C[C@@H](O)CC(=O)O3)[C@H]21 | inactive | – |
| O=C(O)CCn1c2c(c3ccccc31)C[C@H](NS(=O)(=O)c1ccc(F)cc1)CC2 | inactive | – |
| O=C(O)CSCC(=O)NC1CCSC1=O (stereo not given) | inactive | – |
| COc1cc2ncnc(Nc3cccc(Cl)c3)c2cc1OC | inactive | – |
| C[C@@H](NCCCc1cccc(C(F)(F)F)c1)c1cccc2ccccc12 | inactive | – |
| CN(C)CCc1c[nH]c2ccc(CS(=O)(=O)N3CCCC3)cc12 | inactive | – |
| CN(CCOc1ccc(CC2SC(=O)NC2=O)cc1)c1ccccn1 (stereo not given) | inactive | – |
| Cc1oc(=O)oc1CN1CCN(c2cc3c(cc2F)c(=O)c(C(=O)O)c2n3C(C)S2)CC1 (stereo not given) | inactive | – |
| CC[C@H](NC(C)C)[C@H](O)c1ccc(O)c2[nH]c(=O)ccc12 | inactive | – |
| O=S(=O)(O)CCS | inactive | – |
| CC(C(=O)O)c1ccc2c(c1)CC(=O)c1ccccc1S2 (stereo not given) | inactive and 16.1 µM (active) | – |
| CC(C)OC(=O)C(C(=O)OC(C)C)=C1SC=CS1 | inactive | – |
| Cc1ccnc2c1NC(=O)c1cccnc1N2C1CC1 | inactive | – |

| Compound | Potency | outcome |
| --- | --- | --- |
| CC(C)OC(=O)OCOP(=O)(CO[C@H](C)Cn1cnc2c(N)ncnc21)OCOC(=O)OC(C)C | inactive | – |
| CC(C)NCC(O)c1ccc(NS(C)(=O)=O)cc1 (stereo not given) | inactive | – |
| N[C@@H](Cc1ccc(O)c(O)c1)C(=O)O | inactive | – |
| C#CCN[C@@H]1CCc2ccccc21 | inactive | – |
| CCn1cc(C(=O)O)c(=O)c2cc(F)c(N3CCN(C)CC3)cc21 | inactive | – |
| CC(C)(C)C(=O)OCOP(=O)(COCCn1cnc2c(N)ncnc21)OCOC(=O)C(C)(C)C | inactive | – |
| COC(=O)Nc1nc2ccc(S(=O)c3ccccc3)cc2[nH]1 (stereo not given) | inactive | – |
| COc1ccc(-c2ccc3cc(C(=O)O)ccc3c2)cc1C12CC3CC(CC(C3)C1)C2 | inactive | – |
| Nc1nc(=S)c2[nH]cnc2[nH]1 | inactive | – |
| CCC(=O)O[C@]1(C(=O)SCF)[C@H](C)C[C@H]2[C@@H]3C[C@H](F)C4=CC(=O)C=C[C@]4(C)[C@@]3(F)[C@@H](O)C[C@@]21C | inactive | – |
| CCN1CCCC1CNC(=O)c1cc(S(N)(=O)=O)ccc1OC (stereo not given) | inactive | – |
| CCn1cc(C(=O)O)c(=O)c2cc(F)c(N3CCNCC3)nc21 | inactive | – |
| CCOC(=O)c1ccc(OC(=O)CCCCCN=C(N)N)cc1 | inactive | – |
| CNC(=O)c1cc(Oc2ccc(NC(=O)Nc3ccc(Cl)c(C(F)(F)F)c3)cc2)ccn1 | inactive | – |
| Oc1c(Cl)cc(Cl)c2cccnc12 | inactive | – |
| CC(C)C[C@H](NC(=O)[C@H](CCc1ccccc1)NC(=O)CN1CCOCC1)C(=O)N[C@@H](Cc1ccccc1)C(=O)N[C@@H](CC(C)C)C(=O)[C@@]1(C)CO1 | inactive | – |
| COc1cnc(NS(=O)(=O)c2ccc(N)cc2)nc1 | inactive | – |
| CC(C)C1CCC(C(=O)N[C@H](Cc2ccccc2)C(=O)O)CC1 (stereo not given in full) | inactive | – |
| CN(C)CCc1c[nH]c2ccc(C[C@H]3COC(=O)N3)cc12 | inactive | – |
| Cc1c(-c2ccc(O)cc2)n(Cc2ccc(OCCN3CCCCCC3)cc2)c2ccc(O)cc12 | inactive | – |
